# Data reported in the supplement of paper PMC6658780.
# Counter-ions that a name gives are not always drawn. ± gives the standard deviation of the averaged measurements.
# Experiments:
# [1] = tested on: Escherichia coli ATCC BAA-2469; assay: percent growth inhibition of drug + antibiotic vs DMSO control; higher = more growth inhibition; details: 7 µM
# Experimental: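 Prestwick drugs tested at 20 uM and 7 uM with an antibiotic at 0.125x MIC (16 mg/L when MIC >128 mg/L) against E. coli ATCC BAA-2469 (NDM-1) in CAMHB, 384-well plates, duplicate runs. Percent growth inhibition was computed from OD600 (24 h minus 0 h) relative to DMSO wells. Drug + DMSO-only wells are also given. […]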
# [2] = tested on: Klebsiella pneumoniae KPC-119; assay: percent growth inhibition of drug alone vs DMSO control; higher = more growth inhibition; details: antibiotic (0.125x MIC): none (0.1% DMSO)
# [3] = tested on: Klebsiella pneumoniae KPC-119; assay: percent growth inhibition of drug + antibiotic vs DMSO control; higher = more growth inhibition
# [4] = tested on: Klebsiella pneumoniae NCTC-13439; assay: percent growth inhibition of drug alone vs DMSO control; higher = more growth inhibition; details: antibiotic (0.125x MIC): none (0.1% DMSO)
# [5] = tested on: Klebsiella pneumoniae NCTC-13439; assay: percent growth inhibition of drug + antibiotic vs DMSO control; higher = more growth inhibition
# [6] = antibiotic (0.125x MIC): gentamicin
# [7] = antibiotic (0.125x MIC): colistin, 7 µM
# [8] = antibiotic (0.125x MIC): colistin, 20 µM
# [9] = antibiotic (0.125x MIC): gentamicin, 7 µM
# [10] = antibiotic (0.125x MIC): tigecycline, 7 µM
# [11] = antibiotic (0.125x MIC): tigecycline, 20 µM
# [12] = antibiotic (0.125x MIC): gentamicin, 20 µM
# [13] = antibiotic (0.125x MIC): meropenem, 7 µM
# [14] = antibiotic (0.125x MIC): meropenem, 20 µM
# [15] = antibiotic (0.125x MIC): ciprofloxacin, 7 µM
# [16] = antibiotic (0.125x MIC): ciprofloxacin, 20 µM
# [17] = antibiotic (0.125x MIC): ciprofloxacin
structure (smiles),measurement,setting,value
OCCN1CCN(CCCN2c3ccccc3Sc3ccc(C(F)(F)F)cc32)CC1 [Fluphenazine dihydrochloride],percent growth inhibition,[1]; [6],1.67 ± 0.74%
Cc1cc(C(C)(C)CC(C)(C)C)ccc1OCCOCC[N+](C)(C)Cc1ccccc1 [Methyl benzethonium chloride],percent growth inhibition of drug alone,[2]; 7 µM,-1.94 ± 2.4%
same,percent growth inhibition of drug alone,[2]; 20 µM,-2.28 ± 0.9%
same,percent growth inhibition,[3]; [7],22 ± 6.4%
CCOC(=O)c1ccc(OC(=O)CCCCCNC(=N)N)cc1 [Gabexate mesilate],percent growth inhibition,[1]; [6],4.82 ± 3.7%
COc1cnc(NS(=O)(=O)c2ccc(N)cc2)nc1 [Sulfameter],percent growth inhibition of drug alone,[2]; 7 µM,-1.55 ± 2.6%
same,percent growth inhibition of drug alone,[2]; 20 µM,-0.515 ± 1.5%
same,percent growth inhibition,[3]; [8],-5.03 ± 15%
CO/N=C(\C(=O)N[C@@H]1C(=O)N2C(C(=O)O)=C(COC(N)=O)CS[C@H]12)c1ccco1 [Cefuroxime sodium salt],percent growth inhibition,[1]; [6],-0.221 ± 4.4%
CO[C@H]1/C=C/O[C@@]2(C)Oc3c(C)c(O)c4c(O)c(c(/C=N/N5CCN(C6CCCC6)CC5)c(O)c4c3C2=O)NC(=O)/C(C)=C\C=C\[C@H](C)[C@H](O)[C@@H](C)[C@@H](O)[C@@H](C)[C@H](OC(C)=O)[C@@H]1C [Rifapentine],percent growth inhibition of drug alone,[2]; 7 µM,2.17 ± 1.7%
same,percent growth inhibition of drug alone,[2]; 20 µM,34.82 ± 0.22%
same,percent growth inhibition of drug alone,[4]; 7 µM,6.76 ± 7.4%
same,percent growth inhibition of drug alone,[4]; 20 µM,11.1 ± 17%
same,percent growth inhibition,[3]; [8],93.01 ± 0.93%
same,percent growth inhibition,[3]; [9],4.75 ± 13%
same,percent growth inhibition,[5]; [10],14.7 ± 5.3%
same,percent growth inhibition,[5]; [11],42.9 ± 12%
CC1=C(/C=C/C(C)=C/C=C/C(C)=C/C(=O)O)C(C)(C)CCC1 [Retinoic acid],percent growth inhibition of drug alone,[2]; 7 µM,1.08 ± 2.4%
same,percent growth inhibition of drug alone,[2]; 20 µM,0.222 ± 2%
same,percent growth inhibition,[3]; [8],-10.3 ± 2.1%
O=C(O)c1cn(-c2ccc(F)cc2)c2cc(N3CCNCC3)c(F)cc2c1=O [Sarafloxacin],percent growth inhibition of drug alone,[2]; 7 µM,56.9 ± 1.9%
same,percent growth inhibition of drug alone,[2]; 20 µM,98.9 ± 1.1%
same,percent growth inhibition of drug alone,[4]; 7 µM,19.6 ± 1.8%
same,percent growth inhibition of drug alone,[4]; 20 µM,98.4 ± 1.6%
same,percent growth inhibition,[3]; [9],99.81 ± 0.1%
same,percent growth inhibition,[3]; [12],99.82 ± 0.22%
same,percent growth inhibition,[3]; [13],99.613 ± 0.042%
same,percent growth inhibition,[3]; [14],83.6 ± 19%
same,percent growth inhibition,[5]; [15],59.24 ± 0.15%
same,percent growth inhibition,[5]; [16],99.59 ± 0.23%
same,percent growth inhibition,[5]; [10],50 ± 14%
same,percent growth inhibition,[5]; [11],99.57 ± 0.39%
CO[C@H]1/C=C/O[C@@]2(C)Oc3c(C)c(O)c4c(O)c(c5c(nc6cc(C)ccn65)c4c3C2=O)NC(=O)/C(C)=C\C=C\[C@H](C)[C@H](O)[C@@H](C)[C@@H](O)[C@@H](C)[C@H](OC(C)=O)[C@@H]1C [Rifaximin],percent growth inhibition of drug alone,[2]; 7 µM,18.5 ± 1.3%
same,percent growth inhibition of drug alone,[2]; 20 µM,71.9 ± 2.4%
same,percent growth inhibition of drug alone,[4]; 7 µM,1.28 ± 0.063%
same,percent growth inhibition of drug alone,[4]; 20 µM,17.5 ± 13%
same,percent growth inhibition,[3]; [7],99.23 ± 0.84%
same,percent growth inhibition,[5]; [15],-1.2 ± 3.8%
same,percent growth inhibition,[5]; [16],50.5 ± 1.9%
same,percent growth inhibition,[5]; [10],7.05 ± 5.2%
same,percent growth inhibition,[5]; [11],50.7 ± 4%
CC[C@H]1OC(=O)[C@H](C)[C@@H](O[C@H]2C[C@@](C)(OC)[C@@H](O)[C@H](C)O2)[C@H](C)[C@@H](O[C@@H]2O[C@H](C)C[C@H](N(C)C)[C@H]2O)[C@](C)(O)C[C@@H](C)CN(C)[C@H](C)[C@@H](O)[C@]1(C)O [Azithromycin],percent growth inhibition of drug alone,[2]; 7 µM,5.21 ± 1.8%
same,percent growth inhibition of drug alone,[2]; 20 µM,21.1 ± 1%
same,percent growth inhibition of drug alone,[4]; 7 µM,55.2 ± 6.6%
same,percent growth inhibition of drug alone,[4]; 20 µM,74.4 ± 19%
same,percent growth inhibition,[3]; [7],40.9 ± 12%
same,percent growth inhibition,[3]; [8],98.78 ± 0.7%
same,percent growth inhibition,[5]; [15],44.5 ± 5.6%
same,percent growth inhibition,[5]; [16],99.666 ± 0.042%
same,percent growth inhibition,[5]; [10],64.2 ± 2.8%
O=c1[nH]c(=O)n([C@H]2C[C@H](O)[C@@H](CO)O2)cc1F [Floxuridine],percent growth inhibition of drug alone,[2]; 7 µM,34.2 ± 2.8%
same,percent growth inhibition of drug alone,[2]; 20 µM,92.8 ± 5.4%
same,percent growth inhibition of drug alone,[4]; 7 µM,43.4 ± 0.88%
same,percent growth inhibition of drug alone,[4]; 20 µM,99.63 ± 0.17%
same,percent growth inhibition,[3]; [8],98.9 ± 1.5%
same,percent growth inhibition,[3]; [13],89.6 ± 10%
same,percent growth inhibition,[3]; [14],98.5 ± 1.4%
same,percent growth inhibition,[5]; [15],64.6 ± 15%
same,percent growth inhibition,[5]; [16],99.05 ± 0.42%
Nc1nnc(-c2cccc(Cl)c2Cl)c(N)n1 [Lamotrigine],percent growth inhibition,[1]; [6],7.06 ± 4.8%
CO[C@@]1(NC(=O)CSCC#N)C(=O)N2C(C(=O)O)=C(CSc3nnnn3C)CS[C@@H]21 [Cefmetazole sodium salt],percent growth inhibition of drug alone,[2]; 7 µM,2.72 ± 1.2%
same,percent growth inhibition of drug alone,[2]; 20 µM,32.6 ± 2.3%
same,percent growth inhibition,[3]; [9],3.52 ± 6.6%
Nc1ccn([C@@H]2O[C@H](CO)[C@@H](O)C2(F)F)c(=O)n1 [Gemcitabine],percent growth inhibition,[1]; [17],23.1 ± 11%
NC[C@@H]1O[C@H](O[C@H]2[C@@H](O)[C@H](O[C@@H]3[C@@H](O)[C@H](N)C[C@H](N)[C@H]3O[C@H]3O[C@H](CO)[C@@H](O)[C@H](O)[C@H]3N)O[C@@H]2CO)[C@H](N)[C@@H](O)[C@@H]1O [Paromomycin sulfate],percent growth inhibition of drug alone,[2]; 7 µM,-0.033 ± 0.073%
same,percent growth inhibition of drug alone,[2]; 20 µM,41.3 ± 0.58%
same,percent growth inhibition of drug alone,[4]; 7 µM,11.4 ± 2.6%
same,percent growth inhibition of drug alone,[4]; 20 µM,43.7 ± 12%
same,percent growth inhibition,[3]; [7],12.7 ± 6.7%
same,percent growth inhibition,[3]; [9],8.59 ± 1.5%
same,percent growth inhibition,[5]; [10],6.3 ± 3%
CC(Cc1cccc(C(F)(F)F)c1)NCCOC(=O)c1ccccc1 (centres undefined) [Benfluorex],percent growth inhibition of drug alone,[2]; 7 µM,1.43 ± 3%
same,percent growth inhibition of drug alone,[2]; 20 µM,-0.224 ± 0.36%
same,percent growth inhibition,[3]; [8],4.58 ± 2.8%
CC(=O)OC[C@H]1O[C@@H]([S-])[C@H](OC(C)=O)[C@@H](OC(C)=O)[C@@H]1OC(C)=O.CCP(CC)CC.[Au+] [Auranofin],percent growth inhibition of drug alone,[2]; 7 µM,10 ± 0.89%
same,percent growth inhibition of drug alone,[2]; 20 µM,50.22 ± 0.3%
same,percent growth inhibition of drug alone,[4]; 7 µM,9.98 ± 8.3%
same,percent growth inhibition of drug alone,[4]; 20 µM,22.6 ± 13%
same,percent growth inhibition,[3]; [7],101 ± 3.5%
same,percent growth inhibition,[3]; [8],96.14 ± 0.42%
same,percent growth inhibition,[3]; [9],33.2 ± 9.4%
same,percent growth inhibition,[3]; [12],99.78 ± 0.2%
same,percent growth inhibition,[3]; [13],98.3 ± 1.4%
same,percent growth inhibition,[3]; [14],99.5 ± 0.13%
same,percent growth inhibition,[5]; [15],10.8 ± 5.5%
CC(C)NC[C@H](O)COc1ccc(CC(N)=O)cc1 [(S)-(-)-Atenolol],percent growth inhibition of drug alone,[2]; 7 µM,0.932 ± 4.5%
same,percent growth inhibition of drug alone,[2]; 20 µM,-0.0403 ± 1.4%
same,percent growth inhibition,[3]; [8],-1.42 ± 6%
CC(C)(C)C(=O)OCOC(=O)[C@@H]1N2C(=O)[C@@H](/N=C/N3CCCCCC3)[C@H]2SC1(C)C [Pivmecillinam hydrochloride],percent growth inhibition,[1]; [17],2.89 ± 3.3%
OCCOCCN1CCN(C2=Nc3ccccc3Sc3ccccc32)CC1 [Quetiapine hemifumarate],percent growth inhibition of drug alone,[2]; 7 µM,-3.12 ± 4%
same,percent growth inhibition of drug alone,[2]; 20 µM,-3.25 ± 2.9%
same,percent growth inhibition of drug alone,[4]; 7 µM,-15.6 ± 19%
same,percent growth inhibition of drug alone,[4]; 20 µM,-5.29 ± 6.1%
same,percent growth inhibition,[3]; [8],-8.06 ± 1.8%
same,percent growth inhibition,[5]; [10],-9.2 ± 16%
same,percent growth inhibition,[5]; [11],-7.45 ± 10%
CN[C@@H]1[C@@H](O[C@H]2O[C@H](CO)[C@@H](N)[C@H](O)[C@H]2O)OC2C[C@@H](N)[C@@H](O[C@H]3[C@H](O)[C@@H](O)[C@H](N)C[C@@H]3N)OC2[C@@H]1O (some centres undefined) [Apramycin],percent growth inhibition of drug alone,[2]; 7 µM,4.95 ± 5.6%
same,percent growth inhibition of drug alone,[2]; 20 µM,52.9 ± 1.4%
same,percent growth inhibition of drug alone,[4]; 7 µM,4.78 ± 15%
same,percent growth inhibition of drug alone,[4]; 20 µM,88 ± 17%
same,percent growth inhibition,[3]; [9],27.9 ± 0.46%
same,percent growth inhibition,[3]; [12],99.968 ± 0.004%
same,percent growth inhibition,[5]; [10],35.7 ± 13%
same,percent growth inhibition,[5]; [11],100 ± 0.19%
